Experimental data published in PubChem BioAssay.
Active and inactive are the calls of the source. The rule behind the calls is not given here.

The compounds below were run on Aerobactin synthetase IucA (Klebsiella pneumoniae hvKP1) (assay: IucA enzyme inhibition, primary screen, biochemical, Spectrum library (AID 1346200;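 note: 100% = wells without compound and 0% = wells lacking enzyme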)). Conditions: malachite green pyrophosphate, A620, at 8 µM, stronger effect = lower value.
With `O=C(/C=C/c1ccccc1)O[C@H]1C[C@@H](O)[C@]2(O)C=CO[C@@H](O[C@@H]3O[C@H](CO)[C@@H](O)[C@H](O)[C@H]3O)[C@H]12` the activity remaining was 108% (inactive). For `C#C[C@]1(O)CCC2C3CCc4cc(O)ccc4C3CC[C@@]21C` (some centres not stated), the activity remaining was 105% (inactive). In the case of `CN(C)CCOc1ccc(/C(=C(/CCCl)c2ccccc2)c2ccccc2)cc1`, the activity remaining is reported as 112% (inactive). In the case of `C[C@@H]1CCC2[C@](C)(CO)[C@@H](O)CC[C@]2(C)[C@@]12CC[C@@](CO)(CCO)O2` (some centres not stated), the activity remaining is reported as 113% (inactive). In the case of `CNCC[C@H](Oc1cccc2ccccc12)c1cccs1`, the activity remaining is reported as 114% (inactive). For `CO/N=C(/C(=O)N[C@@H]1C(=O)N2C(C(=O)O)=C(COC(C)=O)CS[C@H]12)c1csc(N)n1`, the activity remaining was 117% (inactive). For `CCn1cc(C(=O)O)c(=O)c2cc(F)c(N3CCNCC3)nc21`, the activity remaining was 91.3% (inactive).
